Values without a mark were called inactive. How the calls were made is not given here.
Test: blockers of DNA damage checkpoint Chk1 activation – imaging, HeLa, hydroxyurea, phospho-Chk1 antibody, percent positive cells, primary screen (AID 1186)
Details: hydroxyurea-induced phospho-Chk1 immunofluorescence imaging, higher = more signal

SMILES	z-score
CC(C)c1ccc(NN2C(C(O)c3ccc4c(c3)OCO4)C=CC3C(=O)N(c4ccccc4)C(=O)C32)cc1 (stereo not given)	-0.575
CN1C(=O)[C@@]2(CCC(=O)OC(C)(C)C)N=C(c3ccc(OCCCO)cc3)O[C@H]2c2ccccc21	-0.414
COC(=O)[C@@]1(Cc2ccc(F)cc2)[C@@H]2C(=CC(=O)[C@H]2CC(=O)C(=O)N(C)C)CN1C(=O)c1ccccc1	-0.0509
O=C(CS)NCCCCCNC(=O)[C@H]1C[C@H]2C(=O)N3CCC[C@H]3C(=O)N2[C@H]1c1cccc(OCCO)c1	-0.58
C=CCOC(=O)[C@H]1[C@@H]2C(=O)O[C@@H](c3ccccc3)[C@@H](c3ccccc3)N2[C@@H](c2ccc(OCCOC(=O)[C@H]3C[C@H]4C(=O)N[C@@H](Cc5ccccc5)C(=O)N4[C@H]3c3ccc(O)cc3)cc2)[C@]12C(=O)Nc1ccccc12	0.464
COc1ccc([Si](C)(C)[C@@H]2[C@@H](CCO)O[C@]3(C(=O)N(Cc4ccc(NC(C)=O)cc4)c4ccccc43)[C@H]2C)cc1	-0.861
CCCCCN1CC=CC23O[C@@H]4C=CCOC(=O)[C@@H]4[C@H]2C(=O)N(CCCCCCO)[C@@H]3C1=O (stereo not given in full)	-0.0533
COC(=O)C1(C)C=C2C(=C(c3ccccc3)C(=O)C2C)CN1 (stereo not given)	0.74
CC(C)N1CC=CC23O[C@@H]4C=CCCOC(=O)C4[C@H]2C(=O)N(CCCCCCO)[C@@H]3C1=O (stereo not given in full)	-0.478
COc1ccc([Si](C)(C)[C@H]2[C@H](CCO)O[C@@]3(C(=O)N(Cc4cccc(NC(=O)[C@H](C)O)c4)c4ccccc43)[C@@H]2C)cc1	-1.95
COc1ccc(CCNC(=O)[C@@H]2c3ccccc3C(=O)N(c3ccc(C)cn3)[C@H]2c2ccc(CO)cc2)cc1	0.274
C=CCNC(=O)[C@H]1[C@@H]2C(=O)O[C@@H](c3ccccc3)[C@@H](c3ccccc3)N2[C@@H](c2ccc(O)cc2)[C@]12C(=O)N(C(=O)OCCOC)c1ccc(C#CC3=CCCCC3)cc12	-0.411
[N-]=[N+]=NCc1ccccc1[C@@H]1OC(c2ccc(OCCCO)cc2)=N[C@]1(Cc1ccccc1)C(=O)N1CCOCC1	-0.449
CC(C)C[C@@H]1NC(=O)[C@H]2C[C@@H](C(=O)NCCCCCCN(C)C)[C@@H](c3cccc(OCCO)c3)N2C1=O	-0.111
C=C(/C(=C/C[C@@H](OC(=O)c1ccncc1)c1ccc(OCCO)cc1)c1cnc2ccccc2c1)C(C)C	-0.452
CS(=O)(=O)CCOC(=O)C1=CC(CCCO)=CC(c2cccs2)N(Cc2cccc(OC(F)(F)F)c2)C=C1C(=O)OCCS(C)(=O)=O (stereo not given)	0.724
COCCCNC(=O)[C@]1(CCC(=O)OC(C)(C)C)N=C(c2ccc(OCCCO)cc2)O[C@@H]1c1ccccc1N=[N+]=[N-]	-0.437
Cc1ccc(C2CC=C(C(=O)O)CN2S(=O)(=O)c2ccc(C)cc2)cc1 (stereo not given)	-0.185
O=C1O[C@@H](c2ccccc2)[C@@H](c2ccccc2)N2[C@@H](c3ccc(OCCO)cc3)[C@]3(C(=O)Nc4ccccc43)[C@@H](C(=O)N3CCN(c4ncccn4)CC3)[C@H]12	0.189
COCCOC(=O)N1C(=O)[C@@]2(c3cc(C#CCNC(N)=O)ccc31)[C@H](c1ccccc1OCCO)N1[C@H](c3ccccc3)[C@H](c3ccccc3)OC(=O)[C@H]1[C@@H]2C(=O)N1CCN(c2ncccn2)CC1	-0.44
COCCOC(=O)N1C(=O)[C@@]2(c3cc(C#Cc4ccc(OC)cc4)ccc31)[C@H](C(=O)N1CCN(c3ncccn3)CC1)[C@H]1C(=O)O[C@H](c3ccccc3)[C@H](c3ccccc3)N1[C@@H]2c1ccc(OCCO)cc1	-0.102
CN(C)CCCNC(=O)[C@@H]1c2ccccc2C(=O)N(Cc2cc(F)cc(C(F)(F)F)c2)[C@H]1c1ccc(CO)cc1	0.241
CCCNC(=O)[C@@H]1c2ccccc2C(=O)N(c2ccc(C)cn2)[C@H]1c1ccc(CO)cc1	0.929
CN1C(=O)C2C=CC(C(O)c3ccc(I)cc3)N(NC(=O)OC(C)(C)C)C2C1=O (stereo not given)	0.256
COC(=O)c1c(CC[C@@H](CO)NC(=O)N[C@H](Cc2ccccc2)Cn2cc(-c3ccccc3N)nn2)oc(C(C)=O)c1C(=O)OC	-0.125

Source: PubChem BioAssay
